# The list is not random: actives were taken first. Their share in the collection is about 2.6%.
# GLP1R ag = qHTS of GLP-1 Receptor Agonists; Glucagon-like peptide 1 receptor (Homo sapiens), P43220; HEK293 GLP-1R CRE-luciferase, luminescence, 4-6 h; cells express a hypersensitive GLP-1R form; Potency, µM (top dose mostly 45.6 µM), for inactives: at the highest dose activation, actives largely listed as activators; hit rate 0.007% among 380,000; note: % of control where 0% means no effect
# Target sequence (P43220 whole entry, looked up): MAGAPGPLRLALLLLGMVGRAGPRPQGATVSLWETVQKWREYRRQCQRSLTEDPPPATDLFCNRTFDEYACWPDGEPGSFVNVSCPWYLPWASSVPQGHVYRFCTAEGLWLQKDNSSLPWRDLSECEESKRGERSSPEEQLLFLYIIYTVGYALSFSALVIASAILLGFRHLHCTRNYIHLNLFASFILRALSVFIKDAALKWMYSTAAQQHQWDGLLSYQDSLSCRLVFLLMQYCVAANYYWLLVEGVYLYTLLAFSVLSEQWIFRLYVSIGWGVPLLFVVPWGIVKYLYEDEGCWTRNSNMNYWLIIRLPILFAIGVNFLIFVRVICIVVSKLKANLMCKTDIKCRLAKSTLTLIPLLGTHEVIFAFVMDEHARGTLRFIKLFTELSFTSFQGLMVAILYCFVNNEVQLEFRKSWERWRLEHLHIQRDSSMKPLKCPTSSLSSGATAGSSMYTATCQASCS
# GLP-1R inv ag = qHTS of GLP-1 Receptor Inverse Agonists (Inhibition Mode); Glucagon-like peptide 1 receptor (Homo sapiens), P43220; HEK293 GLP-1R CRE-luciferase, luminescence, 24 h; GLP-1R form is constitutively active; Potency, µM (highest dose often 38.3 µM), without a hit: at the highest dose activity change, negative = inhibition, actives largely listed as inhibitors; hit rate 1.6% among 410,000; note: % is set by controls: 0 for no effect and ±100 for the full control effect; nearly all actives have a fitted effect of over 55% in size
#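 Luminescence readout: a drop in cAMP-driven luciferase signal flags inverse agonism at a constitutively active GLP-1R stably expressed in HEK293. Compound exposure lasted 24 hr at 37 deg C, 5% CO2.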
# BRCA1 expr up = qHTS Assay to Identify Small Molecule Activators of BRCA1 Expression | MCF7-BRCA1-FFLuc reporter, luminescence, 48 h; response scale: scaled: vehicle 0%, 10 µM genistein 100% | Potency, µM (top dose mostly 46.1 µM), for inactives: top-dose activation, most hits filed as activators | hit rate 1.1% among 380,000 | AID 624202, 2012; note: nearly all actives have a fitted effect of over 80% in size
#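 Using MCF7 cells harboring a BRCA1 firefly luciferase reporter, plated 2 h before compound pinning, the screen measured luminescence after 48 h incubation. Responses were normalized to DMSO and 10 microM genistein, then fitted for concentration-effect.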
# GLP1R cytotox = qHTS of GLP-1 Receptor Inverse Agonists: Cytotox Screen | HEK293 cAMP-luciferase reporter cells, luminescence, 24 h | Potency, µM (series often up to 38.3 µM), for inactives: at the top dose activity change, negative = inhibition, actives largely listed as inhibitors | hit rate 0.13% among 410,000 | AID 624418, 2012;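 note: loss of luciferase light is scored as toxicity; % is set by controls: 0 for no effect and ±100 for the full control effect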
#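 Here, cytotoxicity is scored as loss of luminescence. The MLSMR collection was tested on cells seeded in medium containing 10% Nu serum, with a 24 hr compound exposure preceded by 12 hours of culture.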
# The depositor's hits bear a star; ? = inconclusive; nt = no result shown. Calls come from the whole dose curve; as a rule, active = well fitted curve in the direction sought with a large enough effect; inconclusive = small, poorly fitted or top-dose-only effect, or another doubt; inactive = no such curve, though single readings can be large; an effect the other way counts as inactive or inconclusive. Potency is the fitted concentration of half-maximal effect.
SMILES,GLP1R ag,GLP-1R inv ag,BRCA1 expr up,GLP1R cytotox
CC(C)(C)C1COc2ccccc2N1C(=O)c1ccccc1Cl (centres undefined),2.4%,8.91µM*,-7.2%,-10.2%
C[N+]1(CC(=O)c2c3ccccc3cc3ccccc23)CCOCC1,nt,nt,3.2%,nt
CCNC(=O)NCCCOc1cccc(CN2CCCCC2)c1,5.3%,nt,nt,nt
OCC1(Cc2ccccc2F)CCCN(Cc2c(F)ccc(F)c2F)C1 (centres undefined),5.5%,11.2µM*,-19.9%,13.3%
CCN(CC)CC(C)CNC(=O)c1cc(-c2ccc(Br)s2)nc2ccccc12 (centres undefined),nt,?,nt,-23.3%
CC1Cc2cc(-c3csc(N)n3)ccc2O1 (centres undefined),?,12.6%,3.16µM*,-9.2%
Cc1nn(-c2nc3ccccc3n2Cc2ccccc2)c2c1C(=O)CC(C)(C)C2,-4.4%,2.24µM*,-35.7%,-14.3%
Cc1cc(C(=O)COc2cccc([N+](=O)[O-])c2)c(C)n1C1CC1,2.5%,-12.5%,7.08µM*,-8.9%
Cc1cccc(NC(=O)NCCc2c[nH]c3ccccc23)c1,2.7%,8.91µM*,0.0%,-2.3%
O=C(Cn1nnc(-c2ccccc2F)n1)Nc1ccc2c(c1)OCCO2,9.5%,-2.5%,8.91µM*,0.8%
S=c1nc[nH]c2n[nH]nc12,nt,nt,0.0%,nt
CC(C)NC(=O)C1CCCN(S(=O)(=O)c2ccc3c(ccn3C)c2)C1 (centres undefined),nt,2.7%,nt,1.4%
C/C(=N\NC(=S)Nc1c(C)cccc1C)c1cc2ccccc2o1,2.5%,?,-42.2%,0.0%
Cc1ccc(Cn2c(C3CCCN3c3nc(-c4cc(Cl)c(N)c(Cl)c4)cs3)nc3cc(C(=O)NCCCO)ccc32)cc1 (centres undefined),-2.6%,1.5%,-51.6%,0.1%
COC(=O)[C@@]12C[C@@H](CC(=O)NCC3CCCCC3)C(=O)N(Cc3cccc4ccccc34)C1=CCC(C)(C)C2,nt,-4.1%,nt,1.9%
CCN(CC)CCCN=Cc1c(O)n(-c2c(C)cccc2C)c(=O)c2ccccc12,-3.0%,?,0.2%,1.0%
Cc1ccc(Cn2c(C3CCCN3c3nc(C)cs3)nc3cc(C(F)(F)F)ccc32)cc1 (centres undefined),-0.4%,10µM*,0.0%,-27.4%
COC(=O)c1ccc(/C=C2\Oc3ccccc3NC2=O)cc1,3.8%,62.0%,2.24µM*,9.5%
C/C(Cc1ccccc1)=N\NC(=O)c1ccccn1,-0.7%,2.9%,2.24µM*,-9.3%
CCCCCCc1cc2cc(S(=O)(=O)c3ccc(Cl)cc3)c(=O)oc2cc1O,-3.0%,?,-15.2%,272.7%
COc1ccc(-c2cn3nc(N4CCCC(C(=O)NCc5ccc(Cl)cc5)C4)sc3n2)cc1 (centres undefined),nt,16.7%,nt,25.3%
Cc1ccccc1OCc1nc2ccccc2c(=O)n1/N=C/c1c[nH]c2ccccc12,1.3%,?,-92.2%,?
NC(=S)N=Nc1c(O)n(Cc2ccc(Br)cc2)c2ccccc12,8.6%,2.51µM*,-55.5%,2.51µM*
C/C(=N\NC(=O)c1cc(-c2cccs2)nc2ccccc12)c1ccccn1,7.5%,2.82µM*,-77.3%,?
O=[N+]([O-])c1cccc(/C=N/N2CCN(c3ccccn3)CC2)c1,-1.9%,51.9%,8.91µM*,-13.0%
CC(C)CN(CC(C)C)c1ccc(/C=C/c2nc3ccccc3s2)cc1,nt,nt,-3.6%,nt
Cc1ccccc1Nc1nnc(-c2ccc(C)c(S(=O)(=O)N3CCCCC3)c2)c2ccccc12,nt,3.16µM*,nt,0.8%
Cc1ccc([C@H]2C(C(=O)O)=CC[C@@H](c3ccc(Cl)cc3)N2S(=O)(=O)c2ccccc2C)cc1,1.3%,?,-13.7%,-3.0%
CCOC(=O)c1c(C)n(CC(O)CN(C)C)c2cc(Br)c(OC)cc12 (centres undefined),11.4%,?,-5.0%,-9.1%
CC(=O)c1ccc(S(=O)(=O)Nc2cccc(-c3ccc(N4CCOCC4)nn3)c2)cc1,4.7%,2.0%,94.6%,11.0%
